Out of some 2,300 compounds screened, about 1,100 (48%) were called active. The set was probably picked from earlier hits. These entries were drawn from the full list. Unmarked numbers belong to inactive results.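 How the source made its calls: active means inhibition above the mean inhibition of all tested sample wells plus 3 SD (cut at about 10% in these data); inactive means the rest.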
Target: Luciferin 4-monooxygenase (Photinus pyralis) (UniProt P08659)
Assay: firefly luciferase inhibitors, HSP90 counter-screen, confirmation, artefact control for HSP90 inhibitor project, biochemical, luminescence, triplicate (AID 1847);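 further: 0% = DMSO with luciferase and 100% = wells lacking luciferase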
Settings: purified native firefly luciferase, at 5.9 µM, stronger effect = higher value

Sequence of Luciferin 4-monooxygenase (Photinus pyralis) (P08659 whole entry, looked up): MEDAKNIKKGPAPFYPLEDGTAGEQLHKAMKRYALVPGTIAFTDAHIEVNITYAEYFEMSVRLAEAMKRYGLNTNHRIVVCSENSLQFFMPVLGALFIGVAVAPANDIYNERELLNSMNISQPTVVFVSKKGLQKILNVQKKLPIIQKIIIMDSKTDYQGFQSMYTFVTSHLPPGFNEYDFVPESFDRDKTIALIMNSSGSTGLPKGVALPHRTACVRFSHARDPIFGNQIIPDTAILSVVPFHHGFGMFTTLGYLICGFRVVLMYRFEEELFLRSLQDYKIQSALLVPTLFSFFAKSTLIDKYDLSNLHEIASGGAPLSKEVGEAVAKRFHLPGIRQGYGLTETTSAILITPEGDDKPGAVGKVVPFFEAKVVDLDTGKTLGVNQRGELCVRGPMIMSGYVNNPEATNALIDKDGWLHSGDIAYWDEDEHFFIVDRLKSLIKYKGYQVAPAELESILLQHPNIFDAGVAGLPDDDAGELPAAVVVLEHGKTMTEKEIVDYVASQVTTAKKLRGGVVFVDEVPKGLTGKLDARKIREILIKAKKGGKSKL

Row | Compound | inhibition
1 | O=c1c2ccccc2nc(/C=C/c2ccco2)n1-c1ccccc1O | 4.47%
2 | COc1cccc(-c2nc3ccc(N4CCN(C)CC4)cc3[nH]2)c1 | 38.9% (active)
